CYP2C9 inh = human CYP2C9 inhibition. P11712. CYP2C9 Supersomes, luciferin-H conversion, luminescence. hit rate 20% among 96,000. inhibition, % at 5 µM;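 active means blocking of liver enzyme CYP2C9 beyond about 50% at 5 µM, limit read from the data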
Target sequence (P11712 whole entry, looked up): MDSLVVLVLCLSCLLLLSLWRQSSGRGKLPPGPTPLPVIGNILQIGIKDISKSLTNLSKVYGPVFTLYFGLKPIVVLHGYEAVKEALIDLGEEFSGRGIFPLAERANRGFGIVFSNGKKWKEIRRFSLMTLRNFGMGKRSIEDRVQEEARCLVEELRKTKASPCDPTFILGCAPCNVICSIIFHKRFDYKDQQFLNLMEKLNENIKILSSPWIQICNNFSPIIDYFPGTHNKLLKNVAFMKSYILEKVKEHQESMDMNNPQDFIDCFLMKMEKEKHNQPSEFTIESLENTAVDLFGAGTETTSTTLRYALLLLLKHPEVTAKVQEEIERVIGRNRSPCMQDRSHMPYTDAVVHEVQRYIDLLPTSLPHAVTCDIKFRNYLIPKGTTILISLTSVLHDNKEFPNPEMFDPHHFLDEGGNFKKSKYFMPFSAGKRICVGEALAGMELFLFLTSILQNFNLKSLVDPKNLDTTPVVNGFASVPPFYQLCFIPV
CYP2C19 inh = inhibitors of human CYP2C19. P33261. hit rate 21% among 96,000. CYP2C19 Supersomes, luciferin-H EGE luminescence, 30 min. inhibition, % at 5 µM. AID 778;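 active means CYP2C19 inhibition above a set limit at 5 µM in the primary screen, cut at about 50% in these data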;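 further: plate controls were negative control wells for no effect and 2.5 mM tranylcypromine positive control for full effect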
CYP2C19 activ = increases human CYP2C19 enzyme activity; 96,000 tested, under 10 active; activation factor at 5 µM; recombinant CYP2C19, luciferin-H EGE luminescence; stronger effect = higher value; 0 = fully inhibited enzyme, 1 = untreated enzyme;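 active means activation factor of at least 2 at 5 µM in the primary screen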;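 further: 0 = wells with 2.5 mM tranylcypromine and 1 = vehicle-only wells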
CYP2C9 activ = activators of human CYP2C9. recombinant CYP2C9, luciferin-H conversion, luminescence; stronger effect = higher value; factor 1 = untreated enzyme, 0 = blocked. hit rate 1.4% among 96,000. activation factor at 5 µM;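 active means activation factor of 2 or more for CYP2C9 at a 5 µM dose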;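 further: 0 = sulfaphenazole-blocked wells and 1 = vehicle-only wells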
PostGolgi ctrl = growth of the yeast control strain, post-Golgi counter-screen | hit rate 5% among 98,000 | inhibition, % at 10 µM | efflux-deficient yeast background strain, growth absorbance A615, 16 h | AID 738
PostGolgi yeast = growth inhibition of a yeast mutant, post-Golgi transport screen; post-Golgi transport phenotypic cell assay; inhibition, % at 10 µM; hit rate 0.9% among 98,000; AID 739;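 further: yeast cells grown in 1536-well plates; yeast grown about 18 h at 30C before absorbance read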
The depositor's hits bear a star; / = no result given. The list is not random: actives were taken first. Their share in the collection is about 32%. Unless noted, no stated cut-off is given here; in the data, active means inhibition above about 30%; inactive means the rest.

SMILES	CYP2C9 inh	CYP2C19 inh	CYP2C19 activ	CYP2C9 activ	PostGolgi ctrl	PostGolgi yeast
COC(=O)C(C)Sc1nc2c(c(=O)n1-c1ccccc1)SCC2 (centres undefined)	69*	89*	0.1	0.3	11	-1
Cc1cc(NC(=O)CSc2nc3sc4c(c3c(=O)n2C)CCCC4)no1	16	2	1	0.8	4	-3
C=CCSc1nc(NC)c2sccc2n1	-148	22	0.8	2.5*	11	0
CCOc1ccc(OCC)c(NC(=O)c2[nH]c(C)c(C(C)=O)c2C)c1	30	38	0.6	0.7	1	3
O=C(COC(=O)c1cc(-c2ccc(Cl)s2)nc2ccccc12)NCc1ccco1	17	-15	1.2	0.8	33*	-9
COc1ccc(NS(=O)(=O)c2ccc(N3C(=O)CCC3=O)cc2)cc1	70*	86*	0.1	0.3	2	11
CCCc1cc(=O)[nH]c(SCC(=O)N2CCN(S(=O)(=O)c3ccc(C)cc3)C2)n1	13	12	0.9	0.9	2	3
CCCOc1ccc(-c2nnn(CC(=O)N3CCC(C)CC3)n2)cc1	18	12	0.9	0.8	-1	-2
COc1ccc(/C=C(/C(=O)Nc2ccccc2C(=O)NC(C)C)c2ccccc2)cc1	60*	43	0.6	0.4	30	2
CC(=O)Nc1ccc(S(=O)(=O)Nc2ncccn2)cc1	-1	4	1	1	-12	-4
COc1ccc2c(c1OC)C(=O)OC2Nn1cncn1 (centres undefined)	-15	-14	1.1	1.1	-3	-1
CCn1c(SCC(=O)NCC2CCCO2)nnc1-c1c[nH]c2ccccc12 (centres undefined)	-59	12	0.9	1.6	3	-6
CC(=O)Nc1ccc(S(=O)(=O)Nc2c(C)n(C)n(-c3ccccc3)c2=O)cc1	-7	-13	1.1	1.1	2	2
Cc1c(N=Cc2ccncc2)c(=O)n(-c2ccccc2)n1C	-13	66*	0.3	1.1	-5	8
COc1ccc(CNc2oc(COc3ccccc3Cl)nc2C#N)cc1	47	31	0.7	0.5	17	-3
O=C(CSc1nc(-c2cccs2)cc(C(F)(F)F)n1)NCc1ccccc1	91*	60*	0.4	0.1	30*	-3
Cc1cc(C)c2c(CN3CCN(CCO)CC3)cc(=O)oc2c1	6	26	0.7	0.9	12	-4
O=C(CN1CCN(c2ccc(Cl)cc2)CC1)Nc1cccc(F)c1	67*	39	0.6	0.3	30*	9
COCCNS(=O)(=O)c1ccccc1	2	12	0.9	1	-4	-9
CC1CN(S(=O)(=O)c2cccc(C(=O)OCC(=O)c3cccs3)c2)CC(C)O1 (centres undefined)	25	28	0.7	0.8	4	1
O=C(CSC1=NS(=O)(=O)c2ccccc21)Nc1ccccc1	32	53*	0.5	0.7	-2	-10
COc1ccc2nc(-c3ccccc3)[nH]c2c1	39	74*	0.3	0.6	-2	0
Cc1cc(C)c(S(=O)(=O)N2CCN(CCO)CC2)c(C)c1	-129	43	0.6	2.3*	3	9
COc1cccc(C2CC(C(F)(F)F)n3nc(C(=O)NCc4cccnc4)cc3N2)c1 (centres undefined)	-24	-11	1.1	1.2	3	-1
CCOC(=O)/C(=N\Nc1cccc(C(F)(F)F)c1)N(CCOC)CCOC	89*	99*	0	0.1	10	16
SMILES	CYP2C9 inh	CYP2C19 inh	CYP2C19 activ	CYP2C9 activ	PostGolgi ctrl	PostGolgi yeast
CN(C)c1ccc(/C=N/NC(=O)CN(c2ccccc2Cl)S(C)(=O)=O)cc1Br	37	11	0.9	0.6	-2	-3
COC(=O)COc1ccc(C(=O)OC)cc1	29	81*	0.2	0.7	-5	0
CC(=O)Nc1cn(C(C)=O)c(C)n1	19	-1	1	0.8	14	-5
COC(=O)c1cccc(NC(=O)C2COc3ccccc3O2)c1C (centres undefined)	28	64*	0.4	0.7	/	/
O=C(CSc1nnc(COc2ccccc2F)n1-c1ccccc1)NCc1ccco1	40	31	0.7	0.6	3	-15
OC1(c2cccc(F)c2)CCN(Cc2ccncc2)CC1	2	65*	0.3	1	3	11
COc1ccc(-c2noc(CN(C(=O)c3c(-c4ccccc4Cl)noc3C)C(C)C)n2)cc1	57*	62*	0.4	0.4	19	-8
Cc1[nH]n(-c2ccccc2)c(=O)c1-c1ccccc1	23	8	0.9	0.8	23	-3
O=c1cc(N2CCc3ccccc32)[nH]c(=O)n1Cc1ccc(F)cc1	14	11	0.9	0.9	/	/
COC(=O)c1nnn(-c2nonc2N)c1CSc1nc2ccccc2s1	49	52*	0.5	0.5	60*	5
COc1ccc(C(c2nnnn2C2CCCC2)N2CCC(C(N)=O)CC2)c(OC)c1 (centres undefined)	4	6	0.9	1	-4	-3
CCOC(=O)COc1ccc(/C=C2/SC(=Nc3ccccc3)N(Cc3cccnc3)C2=O)cc1OC	75*	55*	0.4	0.2	6	-3
COC(=O)c1ccc(-n2nnnc2SCc2nn[nH]n2)cc1	-5	-10	1.1	1.1	5	3
CCCCOC(=O)Nc1cc(C(=O)OC)ccc1C(=O)OC	23	15	0.8	0.8	10	5
S=c1[nH]nc(COc2ccccc2)n1/N=C/C(Cl)=C/c1ccccc1	39	14	0.9	0.6	9	3
CCOC(=O)c1sc(N)c(C#N)c1CSc1nnc(C2CCCCC2)n1N	78*	44	0.6	0.2	5	9
CN1C(=O)c2ccccc2C(C(=O)O)C1c1cn(C)c2ccccc12 (centres undefined)	17	15	0.8	0.8	6	10
CCOC(=O)C(=Cc1ccc(OCc2ccc([N+](=O)[O-])cc2)c(OC)c1)C(=O)OCC	53*	-2	1	0.5	43*	-4
O=C(CC1Oc2ccccc2NC1=O)NCCc1ccccc1 (centres undefined)	-75	42	0.6	1.7	4	-3
Cc1ccc(Nc2ncccc2C(=O)NCc2cccs2)c(C)c1	29	23	0.8	0.7	44*	-2
O=C(CN(Cc1ccccc1)S(=O)(=O)c1ccccc1)N/N=C/c1ccccc1[N+](=O)[O-]	65*	42	0.6	0.3	18	-2
Cn1c(=O)c2c(nc(N3CCOCC3)n2CCCNC2=NCCC2)n(C)c1=O	6	4	1	0.9	2	4
Cc1cc(C)c([N+](=O)[O-])cc1-c1ccc(/C=N/c2c(-c3ccco3)nc3ccccn23)o1	26	7	0.9	0.7	4	11
COC(=O)C(C)Sc1snnc1-c1ccccc1 (centres undefined)	64*	92*	0.1	0.4	1	-4
CCNC(=S)N1CCC(c2nc3ccccc3s2)CC1	39	84*	0.2	0.6	44*	7
CC(C)Sc1nc2c(c(=O)n1C)SC(C)C2 (centres undefined)	41	18	0.8	0.6	10	-7
CSc1ccccc1NC(=O)c1c(Br)cnn1C	-41	4	1	1.4	4	4

Bioassay records: PubChem, several laboratories
